# JMJD2A Tudor inh = blocks the human JMJD2A Tudor domain | 390,000 compounds, 4.4% hits | AID 504339 | O75164 | Potency, µM (titrated, usually from 114 µM), for the others: at the top dose activity change, negative = inhibition, hits mostly inhibitors | AlphaScreen JMJD2A-Tudor / H3K4me3 peptide binding; further: on the % scale 0 is the no-effect control and ±100 the full control effect; nearly all actives have a fitted effect of over 50% in size
# HP1b chromo inh = HP1-beta chromodomain-methylated histone interaction inhibition; P83916; AlphaScreen HP1-beta / biotin-H3K9me3 peptide binding; Potency, µM (titrated, usually from 114 µM), inactives show at the highest dose activity change, negative = inhibition, hits mostly inhibitors; 390,000 compounds, 0.56% hits; further: nearly all actives have a fitted effect of over 70% in size
#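 Compound inhibition of the preformed complex between 50 nM HP1-beta and 50 nM biotinylated H3K9me3 peptide was read by AlphaScreen. Buffer was PBS pH 7.4 with 0.01% Tween-20. Incubations ran 30 min at room temperature, with 10 ug/mL donor/acceptor beads.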
# L3MBTL1 inh = inhibitors of human L3MBTL1; Q9Y468; AlphaScreen L3MBTL1–H3K9me1 peptide binding; Potency, µM (top dose mostly 57.1 µM), without a hit: at the top dose activity, negative = inhibition, most hits filed as inhibitors; 230,000 compounds, 0.66% hits; AID 485360; further: on the % scale 0 is the no-effect control and ±100 the full control effect; nearly all actives have a fitted effect of over 60% in size
# Target sequence (Q9Y468 whole entry, looked up): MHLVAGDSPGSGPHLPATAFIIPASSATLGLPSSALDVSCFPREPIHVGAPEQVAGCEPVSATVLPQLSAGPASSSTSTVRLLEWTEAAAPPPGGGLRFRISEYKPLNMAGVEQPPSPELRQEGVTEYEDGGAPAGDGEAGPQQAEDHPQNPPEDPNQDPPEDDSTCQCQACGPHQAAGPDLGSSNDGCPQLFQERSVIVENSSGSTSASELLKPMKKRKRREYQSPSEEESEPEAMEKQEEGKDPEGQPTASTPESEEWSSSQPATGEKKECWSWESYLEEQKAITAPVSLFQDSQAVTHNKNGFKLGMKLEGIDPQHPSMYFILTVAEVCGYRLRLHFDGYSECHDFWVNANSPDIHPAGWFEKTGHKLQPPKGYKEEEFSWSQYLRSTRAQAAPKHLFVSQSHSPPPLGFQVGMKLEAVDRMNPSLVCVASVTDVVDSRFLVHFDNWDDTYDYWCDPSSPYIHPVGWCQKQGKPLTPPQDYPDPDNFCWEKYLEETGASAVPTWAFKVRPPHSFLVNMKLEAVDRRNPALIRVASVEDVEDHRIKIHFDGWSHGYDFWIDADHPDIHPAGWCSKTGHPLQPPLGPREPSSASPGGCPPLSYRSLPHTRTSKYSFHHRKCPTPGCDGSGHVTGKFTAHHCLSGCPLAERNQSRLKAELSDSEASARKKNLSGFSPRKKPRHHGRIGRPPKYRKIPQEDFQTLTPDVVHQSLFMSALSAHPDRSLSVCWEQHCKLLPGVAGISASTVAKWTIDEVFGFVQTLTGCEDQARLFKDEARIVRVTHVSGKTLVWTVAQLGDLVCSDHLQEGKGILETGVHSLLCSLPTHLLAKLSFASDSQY
#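 Displacement of a biotinylated histone H3(1-15) peptide monomethylated at Lys9 (75 nM) from L3MBTL1 (50 nM) was measured by AlphaScreen after a 30 min room-temperature compound incubation; cefsulodin titration served as intraplate control.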
# BAZ2B block = BAZ2B (human) inhibition; Q9UIF8; AlphaScreen BAZ2B-H3K14Ac peptide displacement; Potency, µM (titrated, usually from 114 µM), for inactives: at the highest dose activity change, negative = inhibition, actives largely listed as inhibitors; 360,000 compounds, 4.4% hits; AID 504333; further: on the % scale 0 is the no-effect control and ±100 the full control effect; nearly all actives have a fitted effect of over 60% in size
#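 BAZ2B 50 nM plus b-H3(5-23)K14Ac 50 nM, PBS pH 7.4/0.01% Tween-20, 30 min RT; compound added (max 110 uM), 30 min RT; streptavidin donor/Ni-chelate acceptor beads 10 ug/mL final, 20 min dark; AlphaScreen read.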
# G9a block = G9a (human) methyltransferase inhibition; G9a H3K9 monomethylation, AlphaScreen, 2 h; Potency, µM (titrated, usually from 102 µM), without a hit: at the highest dose activity, negative = inhibition, hits mostly inhibitors; 350,000 compounds, 8.8% hits; AID 504332; further: on the % scale 0 is the no-effect control and ±100 the full control effect; nearly all actives have a fitted effect of over 75% in size
#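 G9a (20 nM) preincubated 15 min RT with compounds, then 500 nM biotinylated H3K9 peptide and 20 uM SAM added; 2 h RT reaction. Monomethyl-H3K9 product detected by AlphaScreen with anti-H3K9me1 antibody, streptavidin donor and anti-rabbit IgG acceptor beads.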
# Numbers without * were called inactive; ? = inconclusive; / = no result shown; ! = a repeat was not active; [ ] = dose if it differs, or a comment. Compounds with a hit are over-represented: about 11% of the library has one in this group of screens. The call rests on the fitted dose curve; in most records, active means well fitted inhibition curve with a large enough effect; inconclusive means small, poorly fitted or top-dose-only effect; inactive means no such curve, though single readings can be large or run the other way. Potency means the concentration at half of the fitted maximal effect.
SMILES,JMJD2A Tudor inh,HP1b chromo inh,L3MBTL1 inh,BAZ2B block,G9a block
N#Cc1cc2c(=O)n3ccccc3nc2n(-c2ccccc2Cl)c1=O,11.7%,56.5%,/,/,8.1%
Cc1ccc(-c2nc3ccccc3c(=O)n2O)cc1,35.5µM*,18.3%,/,?,31.6µM*
CC(C)(Sc1cc(C(C)(C)C)c(O)c(C(C)(C)C)c1)Sc1cc(C(C)(C)C)c(O)c(C(C)(C)C)c1,-18.6%,41.0%,6.2%,-0.7%,-0.9%
O=[N+]([O-])c1ccc(C[n+]2cccc3ccc4cccnc4c32)cc1,11.2µM*,-15.6%,-85.5%,12.6µM*,/
Cc1c(C(=O)NCc2cccc(F)c2)oc2c1-c1[nH]ncc1CC2,-25.2%,9.4%,/,-21.9%,-47.1%[59 µM]
Cc1ccc(Cn2c(SCc3ccc(C(=O)N4CCCCC4)cc3)nc3ccncc32)cc1,-16.4%,39.4%,/,-17.3%,-10.6%[59 µM]
O=C(CSc1nnc(SCc2ccccc2)s1)N/N=C/C=C\c1ccco1,12.6µM*,?,12.6µM*,14.1µM*,10µM*
CCN(CC)CCC(c1cc(OC)c(OC)c(OC)c1)c1c(OC)cc(OC)c2c(C)cc(=O)oc12 (centres undefined),-24.8%,16.0%,/,8.6%,16.7%[59 µM]
CCC(C)n1c(-c2cccc(S(=O)(=O)N(CC)CC)c2)n[nH]c1=S (centres undefined),10µM*,15.2%,/,2.1%,8.91µM*
Oc1ccc2ccccc2c1C=Nc1ccccc1-c1nc2ccccc2[nH]1,?,?,/,2.1%,7.08µM*
Cc1cc2c(cc(C(=O)NCc3cccnc3)n2Cc2ccc(Cl)cc2)o1,50.1µM*,-22.1%,-10.0%,?,?
COc1cc(C(=O)NCCOc2cc(C)ccc2C(C)C)cc(OC)c1OC,-15.2%,50.2%,/,-10.4%,2.9%
COC(=O)c1ccc(NC(=O)N2CCN(Cc3cc(=O)n4nc(-c5ccc(C)cc5)sc4n3)CC2)cc1,-10.7%,15.0%[57 µM],/,0.8%,20.6%[59 µM]
CCN(CC)c1ccc(C(=C2C=CC(=[N+](CC)CC)C=C2)c2ccc(S(=O)(=O)O)cc2S(=O)(=O)[O-])cc1,?,22.4µM*,/,/,/
Cc1noc(C)c1S(=O)(=O)N1CCCC1C(=O)O (centres undefined),2.1%,26.0%,/,6.0%,-5.6%
N#Cc1cccc(NC(=O)N2CC[C@@]3(CCCN(C(=O)c4cnccn4)C3)C2)c1,/,/,/,/,5.5%[12.7 µM]
Cc1c(Cl)cnc(NC(=O)COC(=O)c2ccc([N+](=O)[O-])s2)c1Cl,50.1µM*,-19.0%,?,44.7µM*,25.1µM*
CCOc1ccc(NS(=O)(=O)c2c(C)nc3sc(C)c(C)n3c2=O)cc1,-33.3%,0.6%,/,-26.1%,-30.9%[59 µM]
COc1ccc(/C=N\N2CCN(Cc3ccccc3Cl)CC2)cc1,?,-13.5%,-5.4%,?,12.6µM*
CC(=O)c1c(Nc2ccc3c(c2)OCCO3)oc(C)cc1=O,-16.2%,19.1%,8.5%,-8.9%,79.4µM*
Cc1ccc(S(=O)(=O)CCCS(=O)(=O)c2ccc(C)cc2)cc1,7.9%,21.0%,-7.3%,4.7%,12.0%
Cc1ccc(N2CCN(S(=O)(=O)c3ccc4c(c3)oc(=O)n4C)CC2C)cc1 (centres undefined),-13.8%,32.7%,/,-22.1%,-1.3%
CC(=O)Nc1ccc(C(=O)N/N=C/c2cccnc2)cc1,3.4%,52.5%,11.3%,8.7%,8.2%[59 µM]
CCN(C(=O)c1ccc(Cl)cc1[N+](=O)[O-])c1ccccc1C,-18.9%,23.9%,-21.5%,-37.6%,39.8µM*
Cc1cc2c(cc1S(=O)(=O)Nc1cccc(Cl)c1C)OCCN2C,-16.8%,16.7%,/,-31.4%,-13.8%[59 µM]
SMILES,JMJD2A Tudor inh,HP1b chromo inh,L3MBTL1 inh,BAZ2B block,G9a block
CCN(CC)S(=O)(=O)c1cccc(-c2n[nH]c(=S)n2/N=C/c2ccc(OC)cc2)c1,?,-12.6%,-14.5%,-3.7%,?
CS/C(=C\[N+](=O)[O-])Nc1ccc(Cl)cc1,-4.1%,11.8%,/,-8.6%,11.2µM*
COc1ccccc1C=CC(=O)C=Cc1ccccc1OC,-27.8%,0.3%,/,/,/
CC(C)c1ccc(NC(=O)CSC2=Nc3ccccc3C3=NC(CC(=O)NCc4ccc(F)cc4)C(=O)N23)cc1 (centres undefined),?,0.2%,/,-23.4%,-0.3%[59 µM]
C[N+](C)(C)CCOP(=O)(O)OP(=O)([O-])OC[C@H]1O[C@@H](n2ccc(N)nc2=O)[C@H](O)[C@@H]1O,-5.0%,28.3%,-3.7%,-5.1%,10µM*!
Cc1cc(/N=C/C=C2\N(C)c3ccccc3C2(C)C)n(CCC#N)n1,?,0.0%,-9.9%,?,50.1µM*
CCOCCCNC(=S)N1CCN(Cc2ccco2)CC1,-100.0%,39.8µM*,-1.6%,35.5µM*,10µM*

# Assay outcomes from PubChem.
